Active and inactive are the calls of the source.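 The calls were made as follows, unless noted: active = inhibition of the reporter signal at or above 50%; inactive = inhibition below 50%.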

For orientation: inhibition means the change of the read-out against control, counted positive when it falls.

The nature of test [1]: inhibitors of TNFa-induced NFkB p65 translocation, primary screen, imaging, HUVEC, MLSMR starter and 10KST1 sets (AID 438;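 active = inhibition above 20% together with a positive visual image hit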;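 also: compound added about 3h40 before a 20 min TNFalpha stimulation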;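 as to inhibition: signal is the nuclear over cytoplasmic p65 intensity ratio per well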). To be noted: HUVEC TNFa-induced p65 nuclear translocation; cell count: measured here: nuclei count (cytotoxicity indicator), at 2.08 µM; inhibition: at 2 µM, stronger effect = higher value, 0% TNFa-plus-vehicle, 100% no-TNFa wells.
Test [2] is described as follows: reduction of polyQ htt aggregates in cells – imaging, exon1htt(103Q)mCFP cells, high-content imaging, primary screen (AID 483;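 active = visual image review flags a hit and inhibition of aggregation exceeds 20%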;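 also: compound exposure lasted 3 days before fixation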;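 as to nuclei count: percent of the per-plate median nuclei count of sample wells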). Particulars: exon1htt(103Q)mCFP cell line, aggregate imaging, at 2 µM; inhibition of aggregation: stronger effect = higher value; nuclei count: measured here: cell count, toxicity.
The nature of test [3]: endothelial E-selectin expression blockers – imaging, HUVEC, immunofluorescence, MLSMR starter and 10KST1 sets, primary screen (AID 487;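 active = visually confirmed hit in the image check and inhibition above 20%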;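 as to inhibition: signal is fraction of cell area covered by stained E-selectin grains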;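 as to nuclei count: 100% = median nuclei count of all wells on the same plate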). Particulars: HUVEC TNFalpha-induced E-selectin immunofluorescence imaging, at 2 µM; inhibition: stronger effect = higher value; nuclei count: measured here: cell number, toxicity.
Test [4] deals with Voltage-gated potassium channel subunit beta-2 (Rattus norvegicus) (UniProt P62483). Description: inhibitors of rat Kvbeta2 reductase activity – biochemical, NADPH fluorescence, primary screen (AID 622;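 active = fluorescence slope higher than the sample average by over 3 SD, cut at about -0.22 in these data, passing the limit was not always enough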;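 also: slope of raw intensity against log time taken from 70 to 1610 s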). To be noted: recombinant KvBeta, 4-cyanobenzaldehyde reduction, at 10 µM, stronger effect = higher value.
For test [5] the target is unchanged. Description: enhancers of rat Kvbeta2 NADPH turnover – biochemical, NADPH fluorescence, primary screen (AID 623;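 active = NADPH fluorescence slope more negative than the mean of all samples by about 3 SD, 99.7% confidence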;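 also: fluorescence intensity change per second fitted from 20 to 320 s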). To be noted: Recombinant KvBeta, NADPH fluorescence decrease slope, 10 min; at 10 µM; stronger effect = lower value.
In test [6] the target is Alpha-2C adrenergic receptor (Homo sapiens) (UniProt P18825). Description: compounds altering alpha2C-coupled GIRK flux – cell-based, HEK293 alpha2C/GIRK1/2, thallium flux, primary screen (AID 624;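 active = fluorescence slope after compound addition differing from the mean of all screened samples at 99.7% confidence, in either direction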;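 also: slope of fluorescence ratio to pre-addition baseline per second over 15 to 24 s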). To be noted: thallium flux BTC fluorescence, at 10 µM, actives lie on both sides.
Test [7] can be described thus: blockers of RIG-like receptor reporter activation – cell-based, Sendai virus stimulus, luciferase, 10K MLSCN set, TLR/RLR signaling modifier project, primary screen (AID 602276;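 active = inhibition at or above 50% at 10 µM; inactive = inhibition below 50%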;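 also: firefly luciferase from ISG56 promoter only with Renilla not read in this screen; 0% = Sendai virus plus DMSO and 100% = medium plus DMSO without virus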). To be noted: HEK293 RL24 IRF3 luciferase reporter, at 10 µM, stronger effect = higher value. (In general: Reporter assays use an easily measured gene product as a stand-in for the process of interest.)

Test [8] in a line: TLR3 IRF3 reporter activation blockers – cell-based, poly I:C stimulus, luciferase, 10K MLSCN set, primary screen (AID 602277). To be noted: HEK293-TLR3 RL24 IRF3 luciferase reporter, at 10 µM, stronger effect = higher value.

Sequence of Voltage-gated potassium channel subunit beta-2 (Rattus norvegicus) (P62483 whole entry, looked up): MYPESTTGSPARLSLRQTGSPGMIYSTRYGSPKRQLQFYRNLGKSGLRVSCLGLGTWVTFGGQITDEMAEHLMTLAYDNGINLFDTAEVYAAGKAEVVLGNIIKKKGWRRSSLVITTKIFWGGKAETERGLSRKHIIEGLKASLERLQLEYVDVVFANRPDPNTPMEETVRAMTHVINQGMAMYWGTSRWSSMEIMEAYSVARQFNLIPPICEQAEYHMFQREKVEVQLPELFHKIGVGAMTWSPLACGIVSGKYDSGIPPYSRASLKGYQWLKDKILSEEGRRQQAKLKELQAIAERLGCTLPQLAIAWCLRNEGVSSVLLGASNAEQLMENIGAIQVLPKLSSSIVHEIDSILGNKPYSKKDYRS
Sequence of Alpha-2C adrenergic receptor (Homo sapiens) (P18825 whole entry, looked up): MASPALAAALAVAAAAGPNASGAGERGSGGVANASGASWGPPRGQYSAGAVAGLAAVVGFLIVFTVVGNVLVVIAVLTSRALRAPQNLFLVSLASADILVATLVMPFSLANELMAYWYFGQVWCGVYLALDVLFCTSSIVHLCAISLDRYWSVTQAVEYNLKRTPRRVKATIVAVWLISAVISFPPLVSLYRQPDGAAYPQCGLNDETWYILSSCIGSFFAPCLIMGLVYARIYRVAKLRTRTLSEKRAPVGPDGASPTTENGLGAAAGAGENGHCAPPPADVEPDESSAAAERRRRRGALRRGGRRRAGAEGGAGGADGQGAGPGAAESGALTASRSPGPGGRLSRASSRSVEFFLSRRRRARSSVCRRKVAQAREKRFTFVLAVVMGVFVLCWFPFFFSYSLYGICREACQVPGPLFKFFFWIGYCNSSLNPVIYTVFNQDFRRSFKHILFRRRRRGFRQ

As for `Cc1nnc(N(C)C(=O)Cc2ccc3c(c2)OCO3)s1`, the cell count in test [1] is 709. The inhibition was -6.1% (inactive) in test [1], 6.8% (inactive) in test [3], 21.5% (inactive) in test [7] and 39.7% (inactive) in test [8]. The inhibition of aggregation in test [2] was 15.2% (inactive). Also, the values for the nuclei count in test [2] and in test [3] were 107% and 112%, respectively. Further, the fluorescence slope in test [4] is -0.55 (inactive). For the same molecule, the NADPH fluorescence slope in test [5] is 1.1e-05 (inactive). In test [6], the slope was 0.00419 (inactive).

On to `O=C(O)C1CC=CCC1C(=O)Nc1cc(Cl)ccc1Cl` (centres undefined), for which the cell count in test [1] worked out at 389. Moreover, the inhibition in test [1] is 4.2% (inactive); in test [3] it was 5.3% (inactive); in test [7], -11.2% (inactive); in test [8] it was 1.01% (inactive). Further, the inhibition of aggregation in test [2] was -1.2% (inactive). Moreover, the nuclei count in test [2] was 98.5%; in test [3] it was 102%. For the same molecule, the fluorescence slope in test [4] was -0.505 (inactive). The NADPH fluorescence slope in test [5] is -2.3e-05 (inactive). Besides, in test [6], the slope is 0.00676 (inactive).

In the case of `CCOC(=O)C1=C(C)N(C)C(=O)NC1c1ccccc1OC` (centres undefined), the cell count in test [1] was determined as 692. For the same molecule, the inhibition is -11.4% (inactive) in test [1], 50.2% (inactive) in test [3], 16.2% (inactive) in test [7] and 33.7% (inactive) in test [8]. Besides, the inhibition of aggregation in test [2] was -20.9% (inactive). The nuclei count in test [2] came out at 92.6%; in test [3], 93.2%. In addition, the fluorescence slope in test [4] was -0.4 (inactive). Besides, the NADPH fluorescence slope in test [5] was -1.2e-05 (inactive). Moreover, in test [6], the slope was 0.00553 (inactive).

Regarding `O=C(NCC(c1cccnc1)N1CCN(c2ccccc2)CC1)c1ccc2c(c1)OCO2` (centres undefined), in test [1], the cell count turned out to be 362. For the same molecule, the inhibition in test [1] was -1.8% (inactive); in test [3] it was 29.6% (inactive); in test [7], 8.91% (inactive); in test [8], 16.3% (inactive). In addition, the inhibition of aggregation in test [2] is 25.6% (inactive). Also, the nuclei count was 87.1% in test [2] and 83.3% in test [3]. Moreover, the fluorescence slope in test [4] is -0.619 (inactive). In addition, the NADPH fluorescence slope in test [5] is -1.3e-05 (inactive). Further, the slope in test [6] is 0.00563 (inactive).

Take `CC(=O)C1=C(C)NC(=O)NC1c1cccc(O)c1` (centres undefined): the cell count in test [1] stood at 454. Further, the inhibition in test [1] was 7.3% (inactive); in test [3], -36.2% (inactive); in test [7] it was 14.2% (inactive); in test [8], 16% (inactive). The inhibition of aggregation in test [2] is 0% (inactive). Moreover, the figures for the nuclei count in test [2] and in test [3] were 111% and 110%, respectively. Also, in test [4], the fluorescence slope was -0.399 (inactive). In addition, in test [5], the NADPH fluorescence slope was -5e-05 (inactive). In addition, the slope in test [6] is 0.00509 (inactive).

With `CCn1c(NC(=O)c2cccc(Cn3cc(Cl)cn3)c2)nc2ccccc21`, the cell count in test [1] was determined as 598. Further, the inhibition in test [1] was 4% (inactive); in test [3] it was -45.1% (inactive); in test [7], -3.99% (inactive); in test [8], -9.89% (inactive). Besides, the inhibition of aggregation in test [2] is 13.3% (inactive). The results for the nuclei count in test [2] and in test [3] were 81.8% and 110%, respectively. For the same molecule, the fluorescence slope in test [4] was -0.506 (inactive). Also, in test [5], the NADPH fluorescence slope is -5.4e-05 (inactive). The slope in test [6] was 0.0059 (inactive).

For the molecule `CCOC(=O)c1cccnc1SCC(=O)NC(C)CC` (centres undefined), the cell count in test [1] was 689. Besides, the inhibition in test [1] was -22.4% (inactive); in test [3], -54.6% (inactive); in test [7], 7.9% (inactive); in test [8] it was 17.7% (inactive). The inhibition of aggregation in test [2] was 23.4% (inactive). Besides, the nuclei count came to 99.8% in test [2] and 119% in test [3]. In test [4], the fluorescence slope is -0.469 (inactive). Moreover, the NADPH fluorescence slope in test [5] was -0.0001 (inactive). Also, in test [6], the slope was 0.006 (inactive).

As for `Cc1cc(NC(=O)CCC(=O)N(c2cccnc2)C(C(=O)NC2CCCC2)c2ccccc2F)no1` (centres undefined), in test [1], the cell count was 557. The inhibition in test [1] was -9% (inactive); in test [3], -19.7% (inactive); in test [7], -5.41% (inactive); in test [8] it was -11% (inactive). Also, the inhibition of aggregation in test [2] is 11.8% (inactive). In addition, the nuclei count in test [2] is 107%; in test [3], 116%. In test [4], the fluorescence slope is -0.62 (inactive). In test [5], the NADPH fluorescence slope was -5.7e-06 (inactive). In addition, the slope in test [6] is 0.00332 (inactive).

`O=C(CCS(=O)(=O)c1cccc2nsnc12)N1CCN(Cc2ccc3c(c2)OCO3)CC1`: in test [1], the cell count stood at 582. Moreover, the inhibition was 4.1% (inactive) in test [1], -84.7% (inactive) in test [3], 2.36% (inactive) in test [7] and 14.2% (inactive) in test [8]. Moreover, the inhibition of aggregation in test [2] was -47.2% (inactive). Also, the figures for the nuclei count in test [2] and in test [3] were 53.4% and 97.8%, respectively. Moreover, the fluorescence slope in test [4] is -0.533 (inactive). In addition, in test [5], the NADPH fluorescence slope was -4.8e-05 (inactive). For the same molecule, the slope in test [6] is 0.00459 (inactive).

For the molecule `CCOc1ccccc1C(=O)NC(C)c1ccc2c(c1)OCO2` (centres undefined), the cell count in test [1] was found to be 368. The inhibition in test [1] was 0.8% (inactive); in test [3], -6.7% (inactive); in test [7], 15.1% (inactive); in test [8], -8.04% (inactive). In test [2], the inhibition of aggregation was 0.3% (inactive). Moreover, the nuclei count worked out at 122% in test [2] and 92.4% in test [3]. Also, in test [4], the fluorescence slope is -0.523 (inactive). In test [5], the NADPH fluorescence slope is -5.4e-05 (inactive). In test [6], the slope is 0.00595 (inactive).

As to `CCC(C)NC(=O)C1c2cc(OC)c(OC)cc2C(=O)N(C)C1c1ccc(OC)cc1` (centres undefined), the cell count in test [1] is 455. For the same molecule, the inhibition in test [1] was -0.3% (inactive); in test [3] it was 43.7% (inactive); in test [7], -0.973% (inactive); in test [8] it was 2.51% (inactive). In addition, the inhibition of aggregation in test [2] is 7.3% (inactive). The nuclei count came to 100% in test [2] and 52.6% in test [3]. Besides, the fluorescence slope in test [4] is -0.539 (inactive). Further, in test [5], the NADPH fluorescence slope was -8.1e-06 (inactive). Besides, the slope in test [6] was 0.00537 (inactive).

Consider `COc1ccccc1CNS(=O)(=O)c1ccc(NC(C)=O)cc1`, for which the cell count in test [1] stood at 601. The inhibition in test [1] was 8.1% (inactive); in test [3] it was -57.3% (inactive); in test [7] it was 6.03% (inactive); in test [8], 6.94% (inactive). Further, the inhibition of aggregation in test [2] was -1.3% (inactive). The nuclei count was 110% in test [2] and 109% in test [3]. Also, in test [4], the fluorescence slope is -0.411 (inactive). For the same molecule, the NADPH fluorescence slope in test [5] is -4.2e-05 (inactive). In addition, the slope in test [6] was 0.00719 (inactive).

With `O=C(CN1C(=O)CCSc2ccccc21)Nc1ccccc1`, the cell count in test [1] was found to be 854. Moreover, the inhibition is -4.1% (inactive) in test [1], -140% (inactive) in test [3], -3.3% (inactive) in test [7] and 7.46% (inactive) in test [8]. Besides, in test [2], the inhibition of aggregation was -19.8% (inactive). Further, the nuclei count was found to be 105% in test [2] and 113% in test [3]. In addition, in test [4], the fluorescence slope is -0.447 (inactive). In addition, the NADPH fluorescence slope in test [5] is -0.000395 (inactive). Further, the slope in test [6] is 0.00731 (inactive).

`CCCN1CCN(C(=O)Cn2c(=O)oc3cc(S(=O)(=O)NCc4ccccc4)ccc32)CC1`: the cell count in test [1] is 809. Also, the inhibition in test [1] was 1.6% (inactive); in test [3], -19.9% (inactive); in test [7], 8.82% (inactive); in test [8], 23.8% (inactive). Also, in test [2], the inhibition of aggregation is -16.6% (inactive). The nuclei count in test [2] amounted to 117%; in test [3] it was 114%. The fluorescence slope in test [4] was -0.51 (inactive). The NADPH fluorescence slope in test [5] is -2.7e-05 (inactive). The slope in test [6] was 0.00639 (inactive).

The values are drawn from PubChem BioAssay.
